Compound activity as filed in PubChem.
Glyco luc inh: N-linked glycosylation inhibition | AID 588692 | reporter increase, % at 12.5 µM | D54 ERlucT glycosylation luciferase reporter, 24 h; percent of 100 nM tunicamycin response | 360,000 tested, 0.23% active;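 active = mean luciferase reporter signal, scaled so untreated is 0 and the glycosylation-blocking control 100, at or above a set limit in every replicate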;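 note: luciferase carries N-glycosylation sites so blocking glycosylation raises the light; 0% = median of neutral control wells and 100% = median of 100 nM tunicamycin wells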
Mot1-301 SUMO: inhibitors of SUMOylation pathway: yeast Mot1-301 growth rescue. S. cerevisiae Mot1-301 growth rescue, ATP luminescence, 38.5C; percent above DMSO median, 100 means doubled. growth rescue, % at 18.8 µM. 320,000 tested, 1% active. AID 2716;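 active = every valid replicate shows activation above 250% relative to neutral control wells; inactive = the rest, any valid replicate at or below 250%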;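 note: OY570 slx delta 5 strain wells were the positive control but not used for scaling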
Casp6 inh: caspase-6 (human) enzyme inhibition; P55212; purified caspase-6, Z-VEID-R110 cleavage fluorescence; inhibition, % at 12.5 µM; 350,000 tested, 0.53% active; AID 686996;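 active = mean inhibition across replicates at least about 35%, with every replicate also reaching that limit, limit read from the data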;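 note: 0% = median of neutral control wells and 100% = no fluorescence left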
Target sequence (P55212 24-179 limits assumed): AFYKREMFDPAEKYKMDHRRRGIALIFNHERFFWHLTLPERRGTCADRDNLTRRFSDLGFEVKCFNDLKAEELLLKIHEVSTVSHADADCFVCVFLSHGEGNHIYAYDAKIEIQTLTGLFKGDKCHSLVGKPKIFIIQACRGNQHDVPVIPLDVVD
Target sequence (P55212 194-293 limits assumed): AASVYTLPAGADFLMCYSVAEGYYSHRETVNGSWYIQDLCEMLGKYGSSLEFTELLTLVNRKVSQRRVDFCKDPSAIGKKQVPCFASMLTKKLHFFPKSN
CDK5 p35 inh: CDK5/p35 (human) kinase inhibition | AID 488839 | 330,000 tested, 0.01% active | inhibition, % at 10 µM | Recombinant CDK5/p35, ADP-Glo luminescence, 60 min;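 active = highest replicate inhibition of at least 50% and at least 75% of replicates reaching 50%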;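 note: plate controls were DMSO neutral control for no effect and GW8510 at 10 µM for full effect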
ALR H2O2 inh: inhibitors of human sulfhydryl oxidase ALR; P55789; inhibition, % (concentration not given with the values); AID 485317; 290,000 tested, 3.8% active; purified ALR, DTT oxidation, H2O2 HRP-luminol luminescence;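 active = mean replicate inhibition above about 79%, with every replicate also reaching it, limit read from the data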
Target sequence (P55789 whole entry, looked up): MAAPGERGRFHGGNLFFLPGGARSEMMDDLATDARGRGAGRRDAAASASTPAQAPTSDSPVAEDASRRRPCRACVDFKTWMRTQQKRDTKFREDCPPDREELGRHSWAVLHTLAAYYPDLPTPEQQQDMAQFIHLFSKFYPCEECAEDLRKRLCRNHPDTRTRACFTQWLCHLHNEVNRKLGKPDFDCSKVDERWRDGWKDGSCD
NSD2 inh: blocks human histone methyltransferase NSD2; O96028; NSD2 peptide methylation, AlphaScreen, 120 min; inhibition, % at 12.5 µM; 310,000 tested, 0.54% active; AID 743445; in the data active = inhibition above about 50%
* = called active by the depositor. The list is not random: actives were taken first. Their share in the collection is about 3.9%.

Results for CO[C@H]1CN(C)C(=O)c2cc(NC(=O)C3CCC3)ccc2OC[C@H](C)N(CC2CCCCC2)C[C@H]1C ?
Casp6 inh: 1.3

How did COc1ccc(C(=O)N/N=C(\Cc2ncc[nH]2)c2ccccc2)cc1 do in these assays?
Glyco luc inh: 0.5; Mot1-301 SUMO: -7.2; Casp6 inh: -0.6; CDK5 p35 inh: -0.6; ALR H2O2 inh: 86.8*; NSD2 inh: -0.6

What do the screens show for `COC(=O)c1ccc2c(=O)n(Cc3ccco3)c(SCC(=O)Nc3cc(C)on3)nc2c1`?
Glyco luc inh: 62.0*; Mot1-301 SUMO: 10.9; Casp6 inh: 3.3; CDK5 p35 inh: 0.1; ALR H2O2 inh: 20.9

How did COC(=O)C[C@@H]1C=C[C@@H](NC(=O)c2ccccc2)[C@@H](CO)O1 do in these assays?
Casp6 inh: 0.1

Results for CCOc1ccc(Nc2nc(NCC3CCCO3)c3ccccc3n2)cc1 (configuration not stated) ?
Glyco luc inh: -8.3; Mot1-301 SUMO: -15.8; CDK5 p35 inh: 0.8; ALR H2O2 inh: 22.4; NSD2 inh: 28.5

Results for CCN(CC(=O)Nc1ccc(N2CCOCC2)cc1)C(=O)COc1ccccc1OC ?
Glyco luc inh: 2.3; Mot1-301 SUMO: 7.5; Casp6 inh: 2.1; CDK5 p35 inh: 2.9; ALR H2O2 inh: 90.9*; NSD2 inh: 0.3

Results for O=C(C[C@H]1CC[C@H]2[C@@H](COC[C@@H](O)CN2C(=O)Nc2ccc(Cl)cc2)O1)NCC1CCCCC1 ?
Casp6 inh: -3.0

Results for On1ccccc1=S ?
Glyco luc inh: -18.9; Mot1-301 SUMO: 53.3; Casp6 inh: -7.3; CDK5 p35 inh: 4.4; ALR H2O2 inh: 92.4*

What do the screens show for `C[C@H]1CN([C@@H](C)CO)C(=O)c2cc(NS(C)(=O)=O)ccc2O[C@@H]1CN(C)S(=O)(=O)c1cccs1`?
Casp6 inh: -0.2

Results for CC(C)NC(=O)N(C)C[C@@H]1OCCCC[C@@H](C)Oc2ccc(NS(=O)(=O)c3cn(C)cn3)cc2C(=O)N([C@H](C)CO)C[C@@H]1C ?
Casp6 inh: 0.8

Results for CC1CCN(c2ccc(-c3cccc(NC(=O)C(F)(F)F)c3)nn2)CC1 ?
Glyco luc inh: -24.5; Mot1-301 SUMO: -37.5; Casp6 inh: 4.7; CDK5 p35 inh: -1.4; ALR H2O2 inh: 0.8

How did Cc1nc(SCC(=O)c2ccc(Cl)cc2)c([N+](=O)[O-])[nH]1 do in these assays?
Glyco luc inh: 1.6; Mot1-301 SUMO: -31.8; CDK5 p35 inh: -4.9; ALR H2O2 inh: 98.7*; NSD2 inh: -0.1

How did COc1cccc(-c2ccc([C@H]3[C@@H](CO)N4C(=O)CN(C(=O)C5CCCC5)C[C@@H]34)cc2)c1 do in these assays?
Casp6 inh: 1.1

Results for C[C@H]1CCCCO[C@@H](CN(C)C(=O)Nc2ccc(C(F)(F)F)cc2)[C@@H](C)CN([C@@H](C)CO)C(=O)c2cc(N(C)C)ccc2O1 ?
Casp6 inh: -4.9

Results for Cc1ccc(S(=O)(=O)Nc2ccc3c(c2)C(=O)N([C@H](C)CO)C[C@@H](C)[C@H](CN(C)S(=O)(=O)c2ccccc2)O3)cc1 ?
Casp6 inh: -2.9

What do the screens show for `COc1cc(OC)c2ccc(=O)oc2c1C(CCN1CCCCC1)c1ccc(N(C)C)cc1` (configuration not stated)?
Glyco luc inh: -1.8; Mot1-301 SUMO: -15.9; CDK5 p35 inh: -2.1; ALR H2O2 inh: 98.6*

What do the screens show for `COc1cc(NC(C)CCc2ccccc2)cc(OC)c1OC` (configuration not stated)?
Glyco luc inh: 1.7; Mot1-301 SUMO: -4.3; Casp6 inh: -2.7; CDK5 p35 inh: 1.1; ALR H2O2 inh: 87.9*; NSD2 inh: 6.5

What do the screens show for `COc1cccc(-c2ccc3c(c2)[C@H]2[C@H](CCN2S(=O)(=O)c2ccccc2OC)[C@@H](CO)N3C)c1`?
Casp6 inh: -3.3

What do the screens show for `c1ccc(NCC2OCc3ccccc3CO2)cc1`?
Glyco luc inh: 1.4; Mot1-301 SUMO: 0.0; ALR H2O2 inh: 97.7*; NSD2 inh: -1.0

What do the screens show for `COc1ccc(Nc2cc(C)nc(NCc3ccccc3)n2)cc1`?
Glyco luc inh: -5.1; Mot1-301 SUMO: 35.8; Casp6 inh: -1.1; CDK5 p35 inh: 0.2; ALR H2O2 inh: 75.0*; NSD2 inh: 1.1

How did CC(=O)c1cc(Cl)ccc1OC(=O)c1ccco1 do in these assays?
Glyco luc inh: -1.5; Mot1-301 SUMO: 6.0; CDK5 p35 inh: 0.9; ALR H2O2 inh: 5.3; NSD2 inh: -0.5

What do the screens show for `CC(C)NC(=O)N(C)C[C@H]1OCCCC[C@@H](C)Oc2ccc(NC(=O)CCCN(C)C)cc2C(=O)N([C@@H](C)CO)C[C@H]1C`?
Casp6 inh: 0.3

How did CCOC(=O)Cn1nc(Cc2ccccc2)c2ccccc2c1=O do in these assays?
Glyco luc inh: -0.2; Mot1-301 SUMO: -1.9; CDK5 p35 inh: -4.2; ALR H2O2 inh: 2.2; NSD2 inh: -1.4

Results for Cc1cc(C(=O)Nc2nc3c(s2)CCCC3)no1 ?
Glyco luc inh: -13.2; Mot1-301 SUMO: 9.8; CDK5 p35 inh: -2.6; ALR H2O2 inh: 96.5*; NSD2 inh: 1.8

What do the screens show for `COc1cccc(/C=N/NC(=O)CNC(=O)c2cccnc2)c1O`?
Glyco luc inh: 1.1; Mot1-301 SUMO: -12.3; Casp6 inh: -1.9; CDK5 p35 inh: 0.8; ALR H2O2 inh: 91.9*; NSD2 inh: -4.6

How did CCS(=O)(=O)Nc1ccc2c(c1)C(=O)N(C)[C@@H]1CC[C@H](CC(=O)NCc3ccccc3F)O[C@@H]1CO2 do in these assays?
Casp6 inh: -0.1

How did CC1(C)Cc2nc(-c3ccccc3)nc(NNC(=O)c3ccco3)c2CO1 do in these assays?
Glyco luc inh: -0.1; Mot1-301 SUMO: 19.0; Casp6 inh: 1.0; CDK5 p35 inh: 0.7; ALR H2O2 inh: 97.4*; NSD2 inh: 0.8

What do the screens show for `CCOC(=O)C(CC)(CCC(=O)O)c1csc(N)n1` (configuration not stated)?
Glyco luc inh: 1.2; Mot1-301 SUMO: -16.1; CDK5 p35 inh: -1.4; ALR H2O2 inh: -13.2; NSD2 inh: 6.5

Results for CC1CN(CCOc2ccc(Cl)cc2Cl)CC(C)O1 (configuration not stated) ?
Glyco luc inh: 2.4; Mot1-301 SUMO: 271.6*; Casp6 inh: -2.3; CDK5 p35 inh: -0.1; ALR H2O2 inh: -8.4

What do the screens show for `Cc1nnsc1C(=O)NNc1c(Cl)cccc1Cl`?
Glyco luc inh: 1.8; Mot1-301 SUMO: 12.8; Casp6 inh: 11.0; CDK5 p35 inh: 0.2; ALR H2O2 inh: 98.5*; NSD2 inh: -3.1

What do the screens show for `S=c1nc(-c2sccc2OCc2ccc(Cl)cc2Cl)[nH][nH]1`?
Glyco luc inh: 1.8; Mot1-301 SUMO: -3.8; Casp6 inh: 2.3; CDK5 p35 inh: 5.1; ALR H2O2 inh: 96.5*; NSD2 inh: 2.4

How did CCOC(=O)c1oc2cccc(O)c2c1CN(Cc1ccccc1)C(C)=O do in these assays?
Glyco luc inh: -1.9; Mot1-301 SUMO: 376.9; CDK5 p35 inh: -1.5; ALR H2O2 inh: 85.2*; NSD2 inh: 0.2
